Structures are written as SMILES. Out of some 2,100 compounds screened, about 1,100 (52%) were called active. Inconclusive results (about 27%) are left out. So high a share suggests a set chosen from earlier hits. The list shows a part of the results. Values without a mark were called inactive. Calls follow the shape of the dose curve; as a rule, active = well fitted inhibition curve with a large enough effect; inconclusive = small, poorly fitted or top-dose-only effect; inactive = no such curve, though single readings can be large or run the other way.
Potency is read from the fitted curve at half-maximal effect.

Chain of DNA dC->dU-editing enzyme APOBEC-3G (Homo sapiens) (Q9HC16 whole entry, looked up): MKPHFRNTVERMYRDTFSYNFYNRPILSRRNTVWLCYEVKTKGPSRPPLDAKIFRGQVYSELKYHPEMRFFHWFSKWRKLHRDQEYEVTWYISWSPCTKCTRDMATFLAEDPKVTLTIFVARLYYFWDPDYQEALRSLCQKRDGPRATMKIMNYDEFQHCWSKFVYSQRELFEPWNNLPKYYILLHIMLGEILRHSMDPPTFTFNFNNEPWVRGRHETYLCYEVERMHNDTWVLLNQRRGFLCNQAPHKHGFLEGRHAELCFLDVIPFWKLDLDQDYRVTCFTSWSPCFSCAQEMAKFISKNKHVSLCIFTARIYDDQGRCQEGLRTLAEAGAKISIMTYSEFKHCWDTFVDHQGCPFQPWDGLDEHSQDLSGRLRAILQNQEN

The assay concerns the target DNA dC->dU-editing enzyme APOBEC-3G (Homo sapiens) (UniProt Q9HC16). The experiment in a line: qHTS for inhibitors of Vif-A3G interactions: Cherry picks counterscreen.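 Also: hits raise yellow fluorescence by blocking Vif-driven A3G-eYFP degradation; nearly all actives have a fitted effect of over 70% in size.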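 As to max response: max response given as percent of control signal.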 The conditions noted are these: HeLa A3G-eYFP + Vif (tagged APOBEC3G with the HIV-1 protein that degrades it), eYFP fluorescence, 24 h. Put shortly:
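HeLa cells stably expressing A3G-eYFP and Vif were treated for 24 h at 37 deg C with compounds at several concentrations; yellow fluorescence (Ex 488 nm, Em 500-530 nm) read by Acumen Explorer, MG132 as positive control.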
As for `COc1cccc(N2CCN(Cc3nc4scc(-c5ccccc5)c4c(=O)[nH]3)CC2)c1`, the Potency is 12.5 µM (active).

In the case of `CCS(=O)(=O)N1N=C(c2ccc(C)cc2)CC1c1cc2ccc(OC)cc2nc1Cl` (stereo not given), the max response was -6.38%. For the compound `Nc1ccc(/C=C/c2cc(Cl)nc3ccccc23)cc1`, the Potency is 20.6 µM (active). Consider `O=C(NCCC1=CCCCC1)C1CCC(CNc2nc(=S)[nH]c3ccccc23)CC1` (stereo not given), for which the max response was -2.72%. As for `COc1ccc2nc(NC(=O)Nc3ccccc3OC)sc2c1`, the Potency was 4.44 µM (active). `COc1ccc(-c2n[nH]c(C)c2-c2ccc(OC)c(OC)c2)c(O)c1`: the Potency was 17.7 µM (active).

As to `Cc1cc(NC(=O)/C(C#N)=C\c2ccc(-c3ccc(SC(F)F)cc3)o2)n(-c2ccccc2)n1`, the Potency was 2.59 µM (active). Same read-out and setting: as for `O=C(N/N=C/c1ccc2c(c1)OCO2)c1cc(-c2ccncc2)nc2ccccc12`, the figure is 5.59 µM (active); as for `CN(C)c1ccc(/C=C/c2ccnc3ccc(N)cc23)cc1`, 18.4 µM (active). Consider `COc1cc(OC)c(/C=C/c2ccnc3ccccc23)c(OC)c1`, for which the Potency is 7.31 µM (active). On to `CCSc1nc2ccccc2n1C(=O)/C=C/c1ccc(OC)c(OC)c1`, for which the Potency was 4.98 µM (active).

`Cc1ccc2nc(SCC(=O)Nc3ccc4sc(C)nc4c3)c(C#N)cc2c1`: the Potency is 18.4 µM (active). Consider `CCn1c(/C=C/c2ccc([N+](=O)[O-])o2)nc2ccccc2c1=O`, for which the Potency was 20.6 µM (active). Consider `COc1ccc(-c2nnc(NC(=O)c3ccc([N+](=O)[O-])o3)o2)c(OC)c1`, for which the max response was -27.9%. Same read-out and setting: as for `Cc1ccc(CSc2nc(-c3ccc(C(C)(C)C)cc3)nc3cc(=O)[nH]n23)cc1`, the figure is 28.6%.

As for `Clc1ccccc1/C=N/NC1=Nc2cccc3cccc1c23`, the Potency was 9.2 µM (active). For the compound `COc1cc(/C=C2\COC/C(=C\c3ccc(O)c(OC)c3)C2=O)ccc1O`, the Potency is 8.86 µM (active).

As to `O=C(c1ccccc1F)n1c2c(c3ccccc31)CCCC2`, the Potency was 15.8 µM (active). For `O=[N+]([O-])c1ccccc1S(=O)(=O)Nc1ccc(-c2ccc(N3CCOCC3)nn2)cc1`, the max response was 0.357%. Turning to `O=C1CN(C(=O)c2cc(Br)c(Br)s2)c2ccccc2N1`, the Potency was 12.5 µM (active). Regarding `CC(=O)Nc1sc(/C(C#N)=C\c2cccc(Cl)c2)nc1-c1ccc(C)cc1`, the Potency was 4.61 µM (active).

For the compound `O=C(NCc1ccco1)C1Cc2c(-c3cccc(F)c3)ccnc2O1` (stereo not given), the Potency is 5.59 µM (active). As for `Cc1ccc(CNC(=O)Cc2ccc(-n3cccc3)cc2)cc1`, the Potency is 1.98 µM (active). In the case of `COc1ccc(-c2cnc3c(NC=O)cc(-c4ccccc4)cn23)cc1OC`, the Potency is 3.14 µM (active).

For the compound `COc1ccc(C(=O)C[n+]2cc(Br)cc3ccccc32)cc1`, the Potency is 8.2 µM (active).

Turning to `Cc1cccc(NC(=O)/C=C/c2ccc([N+](=O)[O-])s2)c1`, the Potency was 14.6 µM (active). For `CCOC(=O)Cn1c(=O)c(-c2cc(Br)ccc2N)nc2ccccc21`, the Potency was 8.2 µM (active). Regarding `COc1ccc(Cn2c(=O)cc(N)n(-c3ccccc3C)c2=O)cc1`, the Potency was 11.2 µM (active). Regarding `c1ccc2c(c1)nc(N1CCOCC1)c1nnnn12`, the max response was -18.6%. Consider `CC1C/C(=N\NC(N)=S)c2cc(Cl)ccc2S1` (stereo not given), for which the max response was -16.7%. `O=C(Nc1ccc([N+](=O)[O-])cc1)C(Cc1ccccc1)N1C(=O)c2cccc3cccc(c23)C1=O` (stereo not given): the Potency was 8.86 µM (active). Turning to `CC(C)(C)OC(=O)NCc1ccc(NC(=O)c2nc[nH]c2C(=O)NCCCNC(=O)c2[nH]cnc2C(=O)Nc2ccc(CNC(=O)OC(C)(C)C)cc2)cc1`, the max response was 4.7%.

For `Cc1cccn2c(=O)c3cc(C#N)c(=NC(=O)c4cccs4)n(CCCOC(C)C)c3nc12`, the max response is -8.85%.

Turning to `CCOC(=O)c1cc(-c2ccccc2C)n(CC2CC(c3ccc(OC)cc3)=NO2)n1` (stereo not given), the max response is -3.65%.

Consider `CCn1nc(-c2ccccc2)c2nc3ccccc3nc21`, for which the Potency is 23.1 µM (active).

For the compound `O=C(NC(=S)N1CCN(C2CCCCC2)CC1)c1ccccc1`, the max response is -11.9%.

As to `N#Cc1c(Nc2ccccc2)[n+]([O-])c2ccc(Cl)cc2[n+]1[O-]`, the max response is 26.1%. In the case of `CCC1=Nc2cc(C(=O)NCc3cccnc3)ccc2Sc2ccc(C)cc21`, the Potency was 12.5 µM (active). `O=C(Nc1nc(NC(=O)c2ccco2)n(-c2ccccc2)n1)c1ccccc1`: the max response is -0.0667%. Regarding `CCCN1C(=O)S/C(=C\c2ccc(N3CCOCC3)o2)C1=O`, the Potency was 2.23 µM (active). With `CC(=Nc1ccccc1)C1=C(O)C(Cc2ccccc2)NC1=O` (stereo not given), the Potency was 0.396 µM (active). For the compound `COc1cc(Cl)c(C)cc1Nc1nc2ccccc2nc1NS(=O)(=O)c1ccccc1`, the Potency was 20.6 µM (active). Regarding `COCCNC(=S)NN=C1CCCCCC1`, the max response was 0.0981%. On to `CC(CC(=O)Nc1ccc2c(c1)c(=O)n(C)n2-c1ccccc1F)c1ccccc1` (stereo not given), for which the Potency is 15.8 µM (active).

In the case of `COc1ccc(C(=O)c2ccc(OC)c(OC)c2OC)cc1`, the Potency was 2.23 µM (active).

In the case of `CC1CCCCC1NC(=O)/C(C#N)=C/C=C/c1ccccc1[N+](=O)[O-]` (stereo not given), the Potency is 14 µM (active). For the compound `O=C1c2cccc3c(N4CCCCC4)ccc(c23)C(=O)N1c1ccc(O)cc1`, the max response is 54.2%. `Cc1cc([N+](=O)[O-])ccc1-c1ccc(/C=N/NC(=O)c2ccc(Br)o2)o1`: the Potency was 20.6 µM (active). With `COc1cc(C2c3cc4c(cc3C(OC3OC5COC(c6cccs6)OC5C(O)C3O)C3COC(=O)C23)OCO4)cc(OC)c1O` (stereo not given), the max response was -84.8%.

Regarding `Cc1cc(N2CCN(C)CC2)ccc1NC(=O)c1c2c(nc3ccccc13)CCN(Cc1ccccc1)C2`, the max response is 4.5%. As for `COC(=O)/C(=C\Nc1ccc(Cl)cc1Cl)NC(=O)c1ccc(OC)cc1`, the Potency was 1.98 µM (active). Consider `CN[C@H]1CCc2cc(OC)c(OC)c(OC)c2-c2ccc(N(C)CC(OC)OC)c(=O)cc21`, for which the Potency was 6.27 µM (active). `COc1ccc(-c2cc(-c3nnc(COC(=O)c4ccncc4)o3)c3ccccc3n2)cc1OC`: the max response was -0.16%. For the compound `CC[n+]1c(/C=C/Nc2ccccc2)oc2ccccc21`, the Potency is 9.2 µM (active). Consider `COc1cc(N2CCCC2)c(OC)cc1/C=C1/NC(=S)NC1=O`, for which the max response was 60.5%. Consider `COc1ccccc1N1N=C(c2ccc([N+](=O)[O-])cc2)CC1c1ccccc1` (stereo not given), for which the Potency is 1.25 µM (active). In the case of `CCCCN1C(=O)/C(=C/C=C2\Oc3ccccc3N2CC)SC1=S`, the max response was 51.7%.

On to `O=C1OC(/C(=C\Nc2cc(Cl)ccc2O)[N+](=O)[O-])c2ccccc21` (stereo not given), for which the max response is 4.09%.

As to `O=c1[nH]c2ccccc2n2c(=S)[nH]nc12`, the max response was -15.5%. For `CCc1cc[n+](-c2nc3ccccc3nc2[N-]S(=O)(=O)c2ccc(Br)s2)cc1`, the Potency is 23.1 µM (active).

(Values after PubChem BioAssay AID651813 (National Center for Advancing Translational Sciences (NCATS), 2012).)
